# Data from PubChem BioAssay AID1259343 (VanderVen Lab, College of Veterinary Medicine, Cornell …, 2017).
# The whole screen tested about 6,200 compounds, of which about 2,900 (47%) were called active. The set was probably picked from earlier hits. Some of the results follow. A number with no mark means an inactive call. Cut-off read from the data, not from the text of the source: active = inhibition above about 50%; inactive = the rest.
# Experiment: Mycobacterium tuberculosis growth inhibition, primary screen (AID 1259343)
# Conditions: inhibition: at 10 µM, active compounds read high; outcome: 10 uM
row,SMILES,inhibition
1,CC(=O)Nc1ccc(OCc2nnsc2Cl)cc1,85.4% (active)
2,COc1ccccc1-c1cc(C(=O)O)nc2cc(-c3ccc(Cl)cc3)nn12,43.3%
3,Cc1ccc2nc(/C(Cl)=C/c3cccc(OCc4cccc(C#N)c4)c3)cc(=O)n2c1,32.1%
4,CCc1cc(=O)[nH]c(-n2nc(C)cc2NC(=O)C2CC(=O)N(c3ccccc3)C2)n1 (stereo unspecified),101% (active)
5,O=C(Nc1nnc(C2CC(=O)N(c3ccccc3)C2)o1)C1=COCCO1 (stereo unspecified),93.6% (active)
6,CCc1c(C)nc(-n2nc(C)cc2NC(=O)c2cccc(OC)c2)[nH]c1=O,102% (active)
7,CCc1cc2c(=O)n(NC(=O)c3cccc(C)n3)cnc2s1,99.6% (active)
8,COCCn1c(O)c(C=NNC(=O)c2cc(Cl)ccc2O)c(=O)[nH]c1=S,45.1%
9,Cc1cc(=O)[nH]c(-n2nc(C3CC3)cc2NC(=O)COc2ccc(Cl)cc2Cl)n1,100% (active)
10,COCCNc1c2c(nc3c(-c4ccccc4)c(C)nn13)CCCC2,25.2%
11,CC(C)SCC(=O)Nc1cnc2ccccc2c1,92.9% (active)
12,COc1ccc(C2Oc3ccccc3C3CC(c4ccccc4)=NN32)cc1OC (stereo unspecified),-33.1%
13,CCOc1cc(C(=O)Nc2cc(C)nn2-c2nc(C)c(CC)c(=O)[nH]2)cc(OCC)c1OCC,-22.4%
14,O=c1c(Oc2ccc(F)cc2)coc2cc(O)ccc12,103% (active)
15,N#Cc1cccc(S(=O)(=O)Nc2cc(C(F)(F)F)ccc2-n2cccn2)c1,33.2%
16,NCCOCc1ccc(-c2cc3ccccc3o2)cc1,15.6%
17,CCOC(=O)c1c(C)c(C(=O)NCCC(C)C)c(C)n1Cc1ccccc1,56.4% (active)
18,O=C(Nc1ncccc1OCC1CCCCC1)c1cscn1,55.5% (active)
19,c1ccc(-c2nc(SC(c3ccccc3)c3ccccc3)n[nH]2)cc1,22.5%
20,CC1=Nn2cc(-c3ccccc3)nc2SC1c1ccccc1 (stereo unspecified),20.8%
21,OCC1(Cc2ccccc2)CCN(Cc2cc3ccccc3s2)CC1,30.1%
22,Fc1ccccc1OCC1CCCN(Cc2nc(CC3CC3)no2)C1 (stereo unspecified),19.6%

row,SMILES,inhibition
1,Cn1nc(C(=O)NCC23CC4CC(CC(C4)C2)C3)ccc1=O,77.1% (active)
2,C=CCn1c(-c2cc3c(s2)CCC(CC)C3)n[nH]c1=S (stereo unspecified),3.05%
3,COc1cccc(-c2cnnc(NCc3ccccc3OC)n2)c1,21.6%
4,CCC(C)N=Cc1c(NCc2ccco2)nc2c(C)cccn2c1=O (stereo unspecified),4.74%
5,COc1cc(/C=C/c2ncc(C(=O)O)s2)cc(Cl)c1OC,80.2% (active)
6,COc1ccc(CN2CCN(c3ncnc4c3cnn4-c3ccccc3)CC2)cc1F,82.1% (active)
7,c1ccc(OCCCCn2nnc3ccccc32)cc1,21.5%
8,CC(NCc1ccco1)c1nnc(-c2ccc(F)cc2)o1 (stereo unspecified),25.6%
9,CC(=NNc1nc2ccccc2[nH]1)c1ccc(C)o1,84.2% (active)
10,O=S(=O)(c1ccc(Cl)s1)N1CCCc2cccc(O)c21,43.4%
11,Cc1ccc(N(CC(=O)O)S(C)(=O)=O)cc1C,92.8% (active)
12,CCCc1ccc(S(=O)(=O)Nc2ccc(F)cc2C(=O)O)cc1,-3.59%
13,C=C(C)c1cccc(C(C)(C)NC(=O)Nc2ncccn2)c1,-1.81%
14,Cc1oc(-c2ccc(-c3ccccc3)cc2)nc1CN(Cc1ccccn1)CC1CCCO1 (stereo unspecified),-19.8%
15,O=c1cc(-c2ccccc2)oc2cc(O)c(O)cc12,95.7% (active)
16,COc1cccc(CC(=O)N2CCOC(COc3ccc(F)cc3)C2)c1 (stereo unspecified),24%
17,CN(Cc1ccc(Cl)cc1)c1ccc2c(C3CC3)noc2n1,41.3%
18,O=C(CN1C(=O)CC2(CCCC2)C1=O)c1ccc(Cl)s1,-28.2%
19,O=C(Cc1ccsc1)N1CCN(Cc2cccc(-c3noc(-c4ccccc4)n3)c2)CC1,25.5%
20,Cc1ccc(-c2nnc(SCC(=O)c3ccc4c(c3)OCO4)n2C)cc1,89.8% (active)
21,Cc1nc(SCC(=O)C23CC4CC(CC(C4)C2)C3)nc(C)c1C,45%
22,O=C(c1ccc2c(c1)OCO2)C1CCCN(Cc2nc3ccccc3s2)C1 (stereo unspecified),inactive

row,SMILES,inhibition
1,CN(NC(=O)CC(=O)NN(C)C(=S)c1ccccc1)C(=S)c1ccccc1,102% (active)
2,NC(Cc1cnc[nH]1)C(=O)Nc1ccc2ccccc2c1 (stereo unspecified),72.9% (active)
3,CCc1cnc(C)nc1N1CCCC(C(=O)c2ccc(C(F)(F)F)cc2)C1 (stereo unspecified),51.3% (active)
4,Cc1ccc(S(=O)(=O)NCC2COc3ccccc3C2)cc1F (stereo unspecified),-9.55%
5,Oc1c(Cl)cc(Cl)c(Cl)c1Cc1c(O)c(Cl)cc(Cl)c1Cl,102% (active)
6,C=CCNC(=S)Nc1ccc(SC(F)F)cc1,53.4% (active)
7,COc1ccc(NC(=O)CNc2cc3c(cc2Cl)OCCCO3)cc1Cl,92.9% (active)
8,Cc1ccc(NS(=O)(=O)N2CCCCC2)cc1Cl,23.6%
9,CN(Cc1cccc(NC(=O)C(C)(C)C)c1)C(=O)C(F)(F)F,4.53%
10,O=C(NCc1ccco1)C1Cc2cc(Cl)ccc2O1 (stereo unspecified),22%
11,Nc1cccc2c([N+](=O)[O-])cccc12,8.31%
12,CC(OC(=O)c1ccc([N+](=O)[O-])o1)C(=O)Nc1ccccc1OC(F)F (stereo unspecified),101% (active)
13,CN=c1scc(-c2ccccc2Br)n1N=Cc1cccc(O)c1,28.8%
14,O=C(O)c1cc(Oc2ccc([N+](=O)[O-])cc2)cc(Oc2ccc([N+](=O)[O-])cc2)c1,60.2% (active)
15,Oc1c(C(c2ccc(Br)cc2)N2CCCC2)ccc2cccnc12 (stereo unspecified),77.3% (active)
16,Cc1ccc(Nc2n[nH]nc2C(=O)Nc2ccc(C)cc2Cl)cc1,83.6% (active)
17,FC(F)(F)c1ccc(C2C=C(c3cccs3)Nc3nnnn32)cc1 (stereo unspecified),87.3% (active)
18,Cc1cc(=O)[nH]c(-n2nc(C)cc2NC(=O)c2ccccc2)n1,101% (active)
19,NC(COCc1ccccc1)c1csc(Nc2cc(Oc3ccccc3)ncn2)n1 (stereo unspecified),76.8% (active)
20,COc1ccc(Nc2ncnc3c2cnn3Cc2ccc(C)cc2)cc1,23.5%
21,COc1cccc(CC2(C(=O)O)CCN(c3ccc(Cl)cn3)CC2)c1,90.8% (active)
22,O=C(/C=C/c1ccc(O)cc1)c1ccccc1O,47.6%
